Measured values published in PubChem BioAssay (NCI).
“And” between values parts separate entries of the source, which are not always exact repeats. Equal entries are not always repeated. Compounds without any hit were thinned out: in the full panel of roughly 83,000, 20% have a hit.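 Assay: single dose, 48 h. Readout: percent growth (0 = no net growth; negative = cell death). Active: <10.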 The source made the active and inactive calls.

Tests used:
Experiment in all cases: NCI-60 one-dose screen, 48 h (100 = growth as untreated, 0 = no growth, -100 = all killed)
Conditions in all cases: 10 µM unless noted
[1] = tested on: SR leukemia
[2] = tested on: RPMI-8226 leukemia
[3] = tested on: OVCAR-8 ovarian
[4] = tested on: OVCAR-5 ovarian
[5] = tested on: OVCAR-4 ovarian
[6] = tested on: SK-OV-3 ovarian
[7] = tested on: IGROV1 ovarian
[8] = tested on: OVCAR-3 ovarian
[9] = tested on: HS 578T breast
[10] = tested on: NCI/ADR-RES ovarian

SMILES	growth [1]	growth [2]	growth [3]	growth [4]	growth [5]	growth [6]	growth [7]	growth [8]	growth [9]	growth [10]
Cc1ccc(NC(=S)N/C=C(\c2ccccc2)S(=O)Cc2ccccc2)c(C)c1 (stereo not given)	96.5% (inactive)	94% (inactive)	99.2% (inactive)	97% (inactive)	91.3% (inactive)	100% (inactive)	112% (inactive)	106% (inactive)	94.8% (inactive)	105% (inactive)
COc1cc2c(cc1O)C(=O)CCCC2	102% (inactive)	104% (inactive)	117% (inactive)	92.8% (inactive)	93.6% (inactive)	108% (inactive)	64.7% (inactive)	101% (inactive)	110% (inactive)	94.5% (inactive)
CCCCC/C(C)=N\NC(N)=S	86.9% (inactive)	70.9% (inactive)	65.3% (inactive)	103% (inactive)	67.8% (inactive)	98.9% (inactive)	89.7% (inactive)	43.4% (inactive)	87.6% (inactive)	48.8% (inactive)
Cc1cc2nc3ccc(=[N+](C)C)cc-3sc2cc1N	-4.11% (active)	-10.3% (active) and -38.2% (active)	4.72% (active) and 7.29% (active)	-57.5% (active) and -0.424% (active)	8.09% (active)	8.62% (active) and 45.8% (inactive)	-55.6% (active) and 10.3% (inactive)	-15.2% (active) and -44% (active)	41.1% (inactive) and -0.376% (active)	1.81% (active) and 2.67% (active)
CCc1ccccc1-n1[nH]c(C)c(C=N)c1=O	94.8% (inactive)	107% (inactive)	118% (inactive)	110% (inactive)	114% (inactive)	119% (inactive)	112% (inactive)	124% (inactive)	99.2% (inactive)	106% (inactive)
CS(=O)(=O)OCC1NC(=O)C(COS(C)(=O)=O)NC1=O (stereo not given)	104% (inactive) and 125% (inactive)	82.7% (inactive) and 90% (inactive)	87.5% (inactive) and 107% (inactive)	106% (inactive) and 124% (inactive)	79.8% (inactive) and 87% (inactive)	107% (inactive) and 120% (inactive)	63.4% (inactive) and 57.5% (inactive)	122% (inactive) and 94.8% (inactive)	193% (inactive) and 106% (inactive)	103% (inactive) and 97.8% (inactive)
O=C(N=C1C(=O)C2(CCCCC2)C2(N=C(c3ccccc3)OC2=O)C12CCCCC2)c1ccccc1 (stereo not given)	71.8% (inactive)	53.2% (inactive)	75.4% (inactive)	85.8% (inactive)	73.8% (inactive)	99.3% (inactive)	75% (inactive)	63.6% (inactive)	95.9% (inactive)	76.8% (inactive)
COc1ccc(CCN=Cc2ccc(Cl)cc2)cc1OC	98.5% (inactive)	108% (inactive)	104% (inactive)	119% (inactive)	110% (inactive)	112% (inactive)	105% (inactive)	115% (inactive)	106% (inactive)	106% (inactive)
COC(=O)c1ccccc1Cl	96.4% (inactive)	113% (inactive)	102% (inactive)	106% (inactive)	103% (inactive)	105% (inactive)	105% (inactive)	105% (inactive)	108% (inactive)	109% (inactive)
Cc1c(Cl)c(C)c(Cc2c(C)c(Cl)c(C)c(Cl)c2O)c(O)c1Cl	22.7% (inactive)	10% (inactive)	11.4% (inactive)	45.6% (inactive)	13.9% (inactive)	-6.21% (active)	38.8% (inactive)	5.17% (active)	12.1% (inactive)	-3.46% (active)
O=[N+]([O-])c1ccc(NC(c2ccccc2)c2ccc3cccnc3c2O)cc1 (stereo not given)	6.12% (active)	22% (inactive)	17% (inactive)	58.9% (inactive)	22.2% (inactive)	34.9% (inactive)	10.9% (inactive)	30.7% (inactive)	35.6% (inactive)	11.7% (inactive)
O=[N+]([O-])c1ccc(N2CCN=N2)cc1	78.6% (inactive)	92.7% (inactive)	88% (inactive)	87.7% (inactive)	95.9% (inactive)	89.6% (inactive)	96.1% (inactive)	99.8% (inactive)	101% (inactive)	100% (inactive)
CCCCNC(=O)c1ccccc1C	85.3% (inactive)	99.7% (inactive)	107% (inactive)	94.4% (inactive)	104% (inactive)	97.3% (inactive)	96.2% (inactive)	105% (inactive)	104% (inactive)	99.3% (inactive)
CCOC(=O)c1ccc(N2C(=O)C(Cl)(c3ccccc3)C2c2ccco2)cc1 (stereo not given)	76.1% (inactive)	43% (inactive)	90.2% (inactive)	98.2% (inactive)	90.4% (inactive)	104% (inactive)	99.1% (inactive)	78.8% (inactive)	69.6% (inactive)	91.3% (inactive)
Cc1cc(-c2ccc(N=Nc3c(C)nn(-c4ccc(S(=O)(=O)O)cc4)c3O)c(C)c2)ccc1N=Nc1ccc(O)c(C(=O)O)c1	86% (inactive)	81.7% (inactive)	95.7% (inactive)	94.4% (inactive)	106% (inactive)	96.9% (inactive)	-9.24% (active)	106% (inactive)	91.8% (inactive)	104% (inactive)
CC(=O)Oc1ccc(C(c2ccc(OC(C)=O)cc2)c2ccccn2)cc1	95.1% (inactive) and 98% (inactive)	82.9% (inactive) and 104% (inactive)	48.7% (inactive)	109% (inactive) and 27% (inactive)	-9.93% (active) and -15.5% (active)	119% (inactive)	69% (inactive) and 79.3% (inactive)	61.3% (inactive) and 71% (inactive)	31.2% (inactive)	49.9% (inactive) and 34.3% (inactive)
Cc1c(O)nc(N)[nH]c1=O	125% (inactive)	100% (inactive)	101% (inactive)	106% (inactive)	118% (inactive)	112% (inactive)	118% (inactive)	121% (inactive)	101% (inactive)	102% (inactive)
Cc1cnc(N)s1	101% (inactive)	95.9% (inactive)	92.8% (inactive)	90.7% (inactive)	103% (inactive)	89.7% (inactive)	103% (inactive)	105% (inactive)	89.4% (inactive)	101% (inactive)
Clc1ccc(/C=C/c2ccc3ccccc3n2)cc1	29% (inactive) and 59.4% (inactive)	5.44% (active) and 63% (inactive) and 86.9% (inactive)	28.9% (inactive) and 86.1% (inactive) and 109% (inactive)	35.6% (inactive) and 92.6% (inactive) and 74.5% (inactive)	79% (inactive) and 88.3% (inactive) and 86.5% (inactive)	20.4% (inactive) and 83% (inactive) and 84.6% (inactive)	52.6% (inactive) and 27.6% (inactive) and 75.1% (inactive)	-20.4% (active) and 106% (inactive) and 92.8% (inactive)	-20% (active) and 168% (inactive) and 96.4% (inactive)	83.6% (inactive) and 92% (inactive) and 79.4% (inactive)
O=C(O)c1cccc(Br)c1	90.2% (inactive) and 100% (inactive)	103% (inactive) and 104% (inactive)	108% (inactive) and 100% (inactive)	100% (inactive) and 98.7% (inactive)	99.5% (inactive) and 105% (inactive)	104% (inactive) and 106% (inactive)	105% (inactive) and 104% (inactive)	100% (inactive) and 105% (inactive)	124% (inactive) and 101% (inactive)	98.1% (inactive) and 106% (inactive)
COc1ccc(COC=O)cc1	93.5% (inactive)	103% (inactive)	97.8% (inactive)	101% (inactive)	107% (inactive)	98.6% (inactive)	107% (inactive)	109% (inactive)	104% (inactive)	102% (inactive)
CC(=O)/C(N=Nc1ccc(S(=O)(=O)c2ccc(N=N/C(C(C)=O)=C(/C)O)cc2)cc1)=C(\C)O	101% (inactive)	86.7% (inactive)	102% (inactive)	110% (inactive)	107% (inactive)	112% (inactive)	92.9% (inactive)	105% (inactive)	109% (inactive)	102% (inactive)
CNc1ccc(Cl)cc1S(=O)(=O)c1ccccc1[N+](=O)[O-]	86.3% (inactive) and 88.2% (inactive)	87.3% (inactive)	105% (inactive)	90.2% (inactive) and 105% (inactive)	87.6% (inactive) and 60.6% (inactive)	120% (inactive) and 110% (inactive)	78.8% (inactive) and 104% (inactive)	105% (inactive) and 104% (inactive)	96.7% (inactive)	36.7% (inactive) and 90.6% (inactive)
